Bioassay records deposited in PubChem by several laboratories.
PriA SSB inh – blocks PriA binding to SSB C-terminal tail | AlphaScreen SSBct-PriA binding, biotinylated peptide | inhibition, % at 33 µM | 430,000 compounds, 0.6% hits; in the data active = inhibition mostly above about 37%, no sharp cut-off; inactive = mostly below about 20%;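 note: plate controls were negative control peptide for no effect and reference peptide for full effect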
Bead autofluor – counter-screen for toxin protease inhibitors: compound fluorescence; compound autofluorescence counterscreen, microsphere flow cytometry; hits give high values; fluorescence intensity (no concentration beside the values); 360,000 compounds, 3.1% hits; in the data active = fluorescence intensity above about 16000; inconclusive = no clear call, values can overlap the other calls
BoNT F protease – BoNT F light chain protease inhibition | Multiplex microsphere protease cleavage assay, flow cytometry | AID 588497 | 360,000 compounds, 0.22% hits | inhibition, % at 10 µM; in the data active = inhibition above about 35%, passing the limit was not always enough; inconclusive = no clear call, values can overlap the other calls; note: plate controls were buffer without enzyme for full effect and enzyme alone for no effect
BoNT A protease – blocks Botulinum neurotoxin A light chain protease; multiplex microsphere protease substrate cleavage, flow cytometry; 360,000 compounds, 0.17% hits; AID 588499; inhibition, % at 10 µM; note: plate controls were buffer without enzyme for full effect and enzyme alone for no effect
Anthrax LF inh2 – anthrax lethal factor protease inhibition; P15917; multiplex microsphere protease cleavage assay, LF; inhibition, % at 10 µM; 360,000 compounds, 0.12% hits; note: plate controls were buffer without enzyme for full effect and enzyme alone for no effect
* = called active by the depositor; ? = inconclusive; / = no result given; + = active, no number. Only some compounds are listed: those with a hit (about 3.1% of all), similar ones and a draw of the others. Cut-off read from the data, not from the text of the source, unless noted: active = inhibition above about 30%; inconclusive = no clear call, values can overlap the other calls; inactive = below that.

SMILES | PriA SSB inh | Bead autofluor | BoNT F protease | BoNT A protease | Anthrax LF inh2
COC(=O)CCc1c(C)c(C#N)c2nc3ccccc3n2c1N1CCN(C/C=C/c2ccccc2)CC1 | -3.0 | / | / | / | /
CCCCn1c(NS(=O)(=O)c2ccc(Cl)cc2)c(C(=O)OCC)c2nc3ccccc3nc21 | 67.9* | / | / | / | /
CC(C)OC(=O)CSc1nnc(-c2ccc(Cl)cc2)n1N | -20.5 | 21439* | -6.8 | -5.0 | 2.0
COc1ccc(Cc2nc(-c3ccc(Cl)cc3)no2)cc1 | -63.3 | 9633 | -1.6 | -1.1 | -4.0
COc1cccc(C(=O)NCc2ccco2)c1OC | -13.3 | 4145 | -4.9 | 0.9 | 15.6
COc1ccc(C(=O)N(CN2CCCC2=O)c2cc(C)on2)cc1OC | 1.2 | 21141* | 6.5 | 3.7 | 2.5
COc1ccccc1Cc1noc(C2CN(CC(=O)N3CCC(C)CC3)C2)n1 | -9.0 | / | / | / | /
CCOc1ccccc1NC(=O)Cn1ccc2ccn(Cc3ccccc3)c2c1=O | -7.0 | / | / | / | /
CCCCC(=O)Nc1nn(CC(C)C)c2nc3ccccc3cc12 | -3.0 | 21680* | -1.9 | ? | -6.3
CCn1c(CSc2nc3ccccc3s2)nnc1SCC(=O)OC(C)(C)C | -7.0 | 16941* | -5.8 | -3.0 | -2.5
S=c1[nH]nc(C2CC2c2ccc(Cl)cc2)n1-c1ccc(Cl)cc1 (stereo not drawn) | 4.0 | 1983 | 2.7 | -0.4 | -0.4
Cc1cccc(NC(=O)c2cc(=O)n(Cc3ccccc3)c(=O)[nH]2)c1 | -4.2 | 2395 | -2.8 | -0.6 | -2.1
N#CC1=C2SCN(Cc3ccco3)CN2C(=O)CC1c1ccc(Cl)cc1 (stereo not drawn) | -20.0 | 22500* | 1.6 | 2.6 | 1.0
Cc1cccc(OCc2nnc(SCC(=O)NC3CCCC3)n2C)c1 | -0.3 | 3674 | -2.3 | -0.1 | 3.6
O=C(C[n+]1cccc2ccccc21)c1ccc(Br)cc1 | -10.1 | 8510 | ? | 6.9 | 16.1
COc1ccc(/C=C/C(=O)NCc2c(C)nn(C)c2C)cc1COc1ccc(Br)cc1 | -2.3 | 8036 | 20.2 | 2.7 | -2.7
CCC(C)n1c(NC(=O)c2ccccc2)c(C#N)c2nc3ccccc3nc21 (stereo not drawn) | 57.5* | 7113 | 13.1 | 27.2 | 16.2
Cc1nn(C)cc1NC(=O)c1ccc(Br)o1 | 14.1 | 2326 | -3.5 | 0.0 | -0.2
CSCCC(NC(=O)C1CC1)c1nc2ccccc2[nH]1 (stereo not drawn) | -25.4 | 20590* | -2.8 | -0.4 | 0.0
Cc1nnc(SCCOC(N)=O)n1C | -2.7 | 20927* | 7.9 | 8.9 | 1.3
COc1ccc2oc(-c3csc(NC(=O)c4ccccc4[N+](=O)[O-])n3)cc2c1 | 21.0 | / | / | / | /
CC(C)(C)c1csc(NC(=O)C2CCCN(S(C)(=O)=O)C2)n1 (stereo not drawn) | -14.0 | / | / | / | /
CC(C)c1ccc(C=NNC(=O)c2ccc(Cn3cccn3)o2)cc1 | 5.5 | / | / | / | /
Cc1ccc(CCNC(=O)CCNS(=O)(=O)c2ccc3c(c2)oc(=O)n3C)cc1 | -6.5 | 9981 | -2.9 | 0.1 | -4.0
CC1(C(=O)NC2CCCC2)CCC(=O)N1Cc1ccccc1 (stereo not drawn) | -7.2 | 23334* | 0.2 | ? | -2.9
SMILES | PriA SSB inh | Bead autofluor | BoNT F protease | BoNT A protease | Anthrax LF inh2
O=C(Cn1nc(-c2ccccc2)ccc1=O)NCC1COCCO1 (stereo not drawn) | -20.6 | 19171* | 6.9 | 4.3 | -5.2
CCOC(=O)c1c(NC(=O)CSc2nc(N)cc(=O)[nH]2)sc(C)c1C | 1.0 | / | / | / | /
Cc1ccc(NC(=O)C2CCCN(c3ncccn3)C2)c(C)c1 (stereo not drawn) | -9.2 | 5103 | -2.9 | 0.3 | 0.6
CN(Cc1nc(-c2ccncc2)no1)S(=O)(=O)c1ccc(Cl)cc1 | -31.7 | 21129* | 2.8 | 2.0 | -3.6
COc1ccc(CN2CCN(C)CC2)cc1OCc1ccccc1 | 6.9 | 20197* | 0.7 | 1.7 | -0.1
O=S1(=O)CC2(N3CCOCC3)CCCCCCC21 (stereo not drawn) | -8.4 | 23822* | -1.1 | -1.9 | 0.0
Cc1c(-n2c(-c3ccccc3)csc2=NC(=O)c2ccccc2)c(=O)n(-c2ccccc2)n1C | 44.0* | / | / | / | /
Cn1c(=O)c2c(nc(CN3CCC(C(N)=O)CC3)n2CCc2ccccc2)n(C)c1=O | -8.2 | 19348* | 3.0 | ? | -0.7
CCN(c1ccc(OC)cc1)S(=O)(=O)c1ccc2c(c1)CCN2C(=O)CCC(=O)O | -10.2 | 16864* | -5.1 | -2.8 | -2.2
CCN(CC)S(=O)(=O)c1cccc(S(=O)(=O)N2CCCCC2)c1 | -8.8 | 5442 | -9.7 | -0.8 | -6.7
COc1ccccc1NC(=O)c1cc(Cl)ccc1NC(=O)c1ccco1 | -12.3 | 2849 | -15.8 | -0.1 | -6.4
NC(=S)N/N=C(\c1ccccc1)c1ccccn1 | + | / | / | / | /
CC1CCc2c(sc(N=Cc3ccco3)c2C(N)=O)C1 (stereo not drawn) | 2.5 | / | / | / | /
CCc1ccc(NC2=NC(C(=O)NC3CCCCC3)CC(=O)N2)cc1 (stereo not drawn) | -0.4 | 20212* | 6.0 | ? | -7.8
Cc1cc(-c2ccncc2)nn1CCNC(=O)N1CCN(S(C)(=O)=O)C1=O | -12.0 | / | / | / | /
Cc1ccc(N=Cc2ccc[nH]2)c(O)c1 | 9.0 | 21732* | -4.2 | ? | -9.2
Cc1ccc(S(=O)(=O)Cn2cnnn2)cc1 | 9.7 | 24828* | -1.8 | -2.8 | 0.1
COc1ccccc1C1C(C(N)=O)=C(C)Nc2ncnn21 (stereo not drawn) | -6.8 | 16247* | -0.6 | 1.2 | -1.4
COc1cccc(OC)c1C(=O)N1CCN(S(=O)(=O)c2ccccc2)CC1 | -11.3 | 5023 | -0.1 | -0.2 | -3.9
COC(=O)CC1COc2ccccc2N1C(=O)c1ccc(C(C)(C)C)cc1 (stereo not drawn) | -6.7 | 20115* | -0.2 | ? | 0.0
COc1ccc(OC)c(S(=O)(=O)NC[C@@H](c2ccc(F)cc2)N2CCN(C)CC2)c1 | 2.0 | / | / | / | /
CCCOc1ccc(-c2csc(NC(=O)COc3ccccc3)n2)cc1 | -9.0 | / | / | / | /
CCCCOc1ccc(-c2nnn(CC(=O)NCCc3c[nH]c4ccccc34)n2)cc1 | -7.3 | 23887* | -6.0 | ? | -3.1
Cc1nn(CC(=O)O)c(C)c1C | -5.0 | 21501* | 3.4 | 1.5 | -2.8
CN(C)c1ccc(C=NNC(=O)c2cccc(C(=O)NN=Cc3ccc(N(C)C)cc3)n2)cc1 | -12.9 | / | / | / | /
O=C(Nc1cccn2ncnc12)c1ccccc1 | 4.3 | 21325* | 4.7 | 3.1 | -2.5
